Experimental data reported in PubChem BioAssay AID686979 (National Center for Advancing Translational Sciences (NCATS), 2013).
Among all 420,000 compounds or so, about 50,000 (12%) were called active. About 26% were inconclusive and are not listed. This is one part of a sample in which actives are shown more often than they occur. Unmarked numbers belong to inactive results. Calls follow the shape of the dose curve; as a rule, active = well fitted inhibition curve with a large enough effect; inconclusive = small, poorly fitted or top-dose-only effect; inactive = flat fitted curve, though single readings scatter.

assay: qHTS for Inhibitors of human tyrosyl-DNA phosphodiesterase 1 (TDP1): qHTS in cells in presence of CPT; details: chicken DT40 Tdp1-/-;hTDP1 cells + 20 nM CPT, ATP luminescence, 48 h; series mostly up to 46.2 µM; activity change, negative = growth inhibition: at the top concentration; also: nearly all actives have a fitted effect of over 55% in size
Procedure, shortened: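 Cell growth measured by CellTiter-Glo luminescence after a minimum 48 h, 37 C compound exposure with 20 nM CPT in Tdp1-knockout DT40 cells stably expressing hTDP1, seeded 400/well; qHTS titration format.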
% is scaled to controls: 0 for no effect and ±100 for the full control effect; potency is read from the fitted curve at half-maximal effect.

SMILES	activity change, negative = growth inhibition [%]	Potency
O=C(Nc1nnc(SCc2c(Cl)cccc2Cl)s1)c1cccc([N+](=O)[O-])c1	-2.24	
CCOc1ccc(C2C(C#N)=C(N)N(N(C)C)C3=C2C(=O)CCC3)cc1 (stereo not drawn)	-4.52	
C=C(C)C(=O)O[C@H]1C/C(C)=C\C(=O)/C=C(\C)[C@H](O)[C@@H]2OC(=O)C(=C)[C@@H]21		0.58 µM (active)
Cc1cc(C(=O)NCCCc2ccccc2)no1	-2.67	
O=C(c1ccccc1)c1ccc(OCC(O)CN2CCCC2)cc1 (stereo not drawn)	-0.0362	
Cc1ccc(OCC(=O)NCCCNC(=O)c2ccco2)cc1C	11	
Cc1cccc(OCCSc2nc3ccc(NC(=O)COc4ccccc4C)cc3s2)c1	-21.3	
O=C(NC1CCCCC1)c1cc([N+](=O)[O-])ccc1N1CCOCC1	-4.33	
CC1CCN(c2ccc(C(=O)Nc3nnc(C4CC4)s3)cc2[N+](=O)[O-])CC1	7.78	
S=c1[nH]nc(NCCc2ccccc2)s1	-3.43	
COc1ccc2oc(=O)c(C(=O)N3CCN(c4ccccc4F)CC3)cc2c1	-26.6	
COc1ccc(S(=O)(=O)N2CCC(C(=O)OCC(=O)c3ccccc3)CC2)cc1[N+](=O)[O-]	1.81	
O=C(Nc1ccccc1Cl)N1CCN(c2ccc3nncn3n2)CC1	3.27	
NC(=O)C[n+]1cccc(C(N)=O)c1	-1.13	
CC1(Oc2ccccc2-c2ccno2)CCN(Cc2ccc(-c3ccccc3)o2)C1 (stereo not drawn)		25.9 µM (active)
O=C1/C(=C/c2ccc(F)cc2)SC(=S)N1CCCC(=O)N1CCCCC1CCO (stereo not drawn)		16.4 µM (active)
COc1ccc(-n2c(C)nc3c(cnn3-c3ccccc3)c2=O)cc1		29.1 µM (active)
CCCC(=O)Nc1ccc2oc(-c3ccc(O)c(Br)c3)nc2c1	-15.1	
O=C(Nc1cccc(S(=O)(=O)N2CCCCC2)c1)c1ccc2c(c1)OCO2		25.9 µM (active)
CCOC(=O)c1c(NC(=O)COc2cc(C)ccc2C(C)C)sc(C)c1C	-14.5	
O=C(NCCN1CCOCC1)Nc1cccc(Cl)c1	7.86	
COc1cc(-c2cc(C(=O)OCC(=O)Nc3ccc4c(c3)OCO4)c3ccccc3n2)cc(OC)c1OC	-18.6	
CN(C)S(=O)(=O)c1ccc(C(=O)NCC2(N3CCOCC3)CCCCC2)cc1	-27	
COc1ccc(NC(=O)N2CC3(CCN(C(=O)c4cccn4C)CC3)C2)cc1	-10.5	
CC[C@@H]1CC2=C(C(=O)OC(C)(C)O2)[C@@H](CC)O1	-8.36	

SMILES	activity change, negative = growth inhibition [%]	Potency
COc1cccc(CNC(=O)Cn2c(=O)c3cccn3c3ccc(F)cc32)c1OC	-10.8	
CC(=O)N1CCN(CC(=O)Nc2ccc(C)c(F)c2)CC1	-19.2	
O=C(CN1C(=O)NC2(CCCCCCC2)C1=O)NCc1ccc(F)cc1		16.4 µM (active)
O=C(O)/C=C/C(=O)Nc1ccc(F)cc1F	13.5	
Cc1ccc(-c2csc(N3CCN(c4cc5c(cc4Cl)nc(-c4ccncc4)n5CCOCCO)CC3)n2)cc1		16.4 µM (active)
O=S(=O)(c1cccc(C(F)(F)F)c1)N1CCN(c2nc(-c3cccs3)nc3ccccc23)CC1	4.24	
Cc1sc2nc(COC(=O)C(NC(=O)c3ccc(Cl)cc3Cl)C(C)C)[nH]c(=O)c2c1C (stereo not drawn)	-20.6	
CN1C=CC=C/C1=C1\SC(=S)N(Cc2ccccc2)C1=O	-9.03	
Cn1nccc1NC(=O)CC(CC(=O)O)c1ccccc1 (stereo not drawn)	7.18	
Cc1noc(C)c1NC(=O)N(C)C[C@@H]1Oc2cc(Br)ccc2S(=O)(=O)N([C@@H](C)CO)C[C@H]1C	-16.2	
Cc1cc(C(C)(C)C)n2nc(C)c(-c3ccccc3)c2n1	-11.6	
CC1(C)CN(Cc2cccnc2)C(=O)[C@H]1CC(=O)Nc1ccc(Br)cc1	-1.2	
CCOc1ccc(C2CC(=O)c3c([nH]c(C(=O)OCc4ccccc4)c3C)C2)cc1 (stereo not drawn)		13 µM (active)
CCNC(=O)C1(C)CCCN(C(=O)c2c(C)noc2C)C1 (stereo not drawn)	-13.3	
O=C(CCc1ccccc1F)N1CCN(c2ccccc2)CC1	-12.7	
COC(=O)C1=CN(Cc2ccc(OC)c(OC)c2)C=C(C(=O)OC)C1c1cccs1	-1.53	
Cc1cc(F)ccc1S(=O)(=O)Nc1ncnc2scc(-c3ccc(F)cc3)c12	19.5	
COc1ccc(NC(=O)COC(=O)C2COc3ccccc3O2)cc1 (stereo not drawn)	-5.6	
O=C(Nc1ccc(F)cc1)N1CCN(c2ccc(F)cc2)CC1	19.6	
COc1ccc(OC)c(-c2csc(-c3c(N)c(C(=O)c4ccccc4)n4ccccc34)n2)c1	-9.02	
COc1ccc(/C=N/NC(=O)c2cccc(C(F)(F)F)c2)cc1	0.721	
COc1ccc(OC)c(NC(=O)C2CCN(S(=O)(=O)c3ccc(C)cc3)CC2)c1	10.2	
CC1(C2CC2)NC(=O)N(CC(=O)N2CCN(c3ccccc3F)CC2)C1=O (stereo not drawn)	-21.8	
Cc1c(C(=O)O)nnn1-c1nonc1N	4.76	
CO[C@H]1O[C@@H]2O[C@@]3(C)CC[C@@H]4[C@@H](C)CC[C@@H]([C@H]1C)[C@@]24OO3		0.631 µM (active)

SMILES	activity change, negative = growth inhibition [%]	Potency
CN(C)C(=O)c1cccc(-c2cnc3c(NC=O)cc(-c4ccc(F)cc4)cn23)c1		6.51 µM (active)
CNc1cncc(-c2ccc(NS(C)(=O)=O)cc2)n1		2.91 µM (active)
CC(=O)Nc1ccc(S(=O)(=O)N2CCN(CCCOc3cc(C)ccc3C)CC2)cc1		25.9 µM (active)
Cc1cccc(NC(=O)NC(=S)NC(=O)c2ccccc2)c1		8.2 µM (active)
COc1cccc(-c2nc3cc(C)ccc3o2)c1	-20.2	
COCC1CCN(C(=O)C2CCC(=O)N(CC3CCCCC3)C2)CC1 (stereo not drawn)	5.32	
CCOc1ccccc1C(=O)NCCCn1ccnc1	4.33	
CN1CCN(NC(=O)c2ccc(S(=O)(=O)N3CCCCCC3)cc2)CC1	5.37	
CC(C)CCN1CCN(Cc2ccc(C(F)(F)F)cc2)CC1CCO (stereo not drawn)	-29.5	
COc1cc(C(=O)N2CCN(C)CC2)cc(OC)c1OC	9.33	
Cc1ccnc(NS(=O)(=O)c2ccc(NC(=O)c3ccc(S(=O)(=O)N(C)C)cc3)cc2)n1	-11.2	
CCCCNC(=O)c1ccc2c(c1)NC(=O)C(C(C)C)N2 (stereo not drawn)	-22	
COc1ccc2c(c1)CCc1cnc(-n3ncc(C(=O)NCCN4CCOCC4)c3C)nc1-2	8.01	
C/C(CC(=O)Nc1ccc(N(C)C)cc1)=N\NC(=O)c1ccccc1F	-17.5	
O=C(NCCc1ccccc1)Oc1ccc(Cl)cc1	-2.55	
CCCc1ccc(OCC(O)CN2CCN(CCO)CC2)cc1 (stereo not drawn)	6.86	
CCOC(=O)CN1CCC(c2ccccc2)CC1	-1.52	
CCc1cccc(NC(=O)COC(=O)C2CCN(c3ccc(C(F)(F)F)cn3)CC2)c1	0.109	
CCOCCCn1c(SCC(=O)Nc2cc(OC)ccc2OC)nc2ccccc2c1=O		13 µM (active)
C=C1C(=C/C=C2\CCC[C@]3(C)[C@@H]([C@H](C)CCCC(C)(C)O)CC[C@@H]23)C[C@@H](O)C[C@@H]1O		9.44 µM (active)
CC1CCCCC12NC(=O)N(CC(=O)OCC(=O)NCc1ccc(F)cc1)C2=O (stereo not drawn)	6.76	
Cc1cccc(C)c1NC(=O)C(c1cccc(F)c1)N1CCN(C)CC1 (stereo not drawn)	-28.4	
CCC(C)C1(C2CCCC2)NC(=O)NC1=O (stereo not drawn)	-0.666	
C/C(=N\Nc1ccc(Cl)nn1)c1ccccc1O		0.58 µM (active)
O=C(CN1CCN(c2ccccn2)CC1)Nc1ccc(Br)cc1	-23.7	

SMILES	activity change, negative = growth inhibition [%]	Potency
Cc1ccc(C(O)P(=O)(OC(C)C)c2ccc(N(C)C)cc2)cc1 (stereo not drawn)	11.2	
CC(=O)[C@@]12O[C@@H]1C[C@H]1[C@@H]3CC[C@H]4C[C@@H](O)CC[C@]4(C)[C@H]3CC[C@@]12C	-12.2	
Nc1[nH]c(C(=O)c2ccccc2)c(-c2ccc(Br)cc2)c1C(=O)NC1CC1	-9.96	
CCc1c(-c2ccc(F)cc2)ncn1Cc1cccc(-c2ccccc2)c1		11.6 µM (active)
COCCCNC(=O)CNC(=O)c1nn(-c2ccc(OC)cc2)c(=O)c2ccccc12	17.6	
COc1ccc2c(CN3CCN(S(=O)(=O)c4cccs4)CC3)cc(=O)oc2c1	-24.3	
CCOc1ccc(NC(=O)C2CCN(S(=O)(=O)c3cc(-c4noc(C)n4)ccc3C)CC2)cc1	-26.3	
CCNC(=S)N(CCN(CC)CC)Cc1cc2cc3c(cc2[nH]c1=O)OCO3	-19.8	
COC(=O)c1sccc1NC(=O)c1cc(OC)c(OC)c(OC)c1	-25.4	
NC(=O)Nc1ccc(C(=O)OCC(=O)NC2CCCc3ccccc32)cc1 (stereo not drawn)	0.0893	
COc1ccc(Cl)cc1-n1c(CCC(=O)O)ccc1-c1ccc(C)cc1	-20.6	
O=C(COC(=O)c1ccncc1)Nc1ccc2c(c1)OCO2	2.53	
O=C(NCc1ccccc1)C1CCN(S(=O)(=O)c2ccc3[nH]c(=O)ccc3c2)CC1	-5.45	
O=C(c1cc(COc2ccc(F)cc2F)on1)N1CCOCC1	8.14	
O=S(=O)(NCCc1ccccn1)c1cc(Cl)cc(Cl)c1O	0.802	
O=C(CSc1nnc(-c2cccs2)n1-c1ccccc1)NCc1ccco1	2.07	
COc1ccc(C2NC(=O)C(=O)/C2=C(\O)c2ccc(Cl)cc2)cc1OC (stereo not drawn)	1.92	
CCOC(=O)N1CCN(C(c2cccnc2)c2ccc3cccnc3c2O)CC1 (stereo not drawn)		3.66 µM (active)
CC(=O)Nc1cccc(C(=O)OCC(=O)c2ccc3c(c2)OCO3)c1	-0.904	
CCc1ccnc(NS(=O)(=O)c2ccc3c(c2)OCCO3)c1	0.676	
COc1ccccc1CNC(=O)CCCn1c(=O)c2ccccc2n(CC(=O)NC2CCCC2)c1=O	-22.2	
COc1ccc(NC(=O)N2CCCC(C(=O)Nc3ccccc3OC)C2)cc1 (stereo not drawn)	-0.903	
CN(C)C(=O)c1ccc(NC(=O)COC(=O)c2cc3c(s2)CCCCC3)cc1	-13.4	
